High-throughput results from PubChem.
FAS TE block: inhibitors of human fatty acid synthase thioesterase domain | inhibition, % at 15 µM | recombinant FAS-TE, OMFH fluorogenic substrate, fluorescence endpoint | AID 602261 | 360,000 tested, 0.67% active | P49327;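 active = compounds whose normalised, plate-corrected inhibition of enzyme fluorescence in the single-dose primary screen is 50% or more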
Target sequence (P49327 whole entry, looked up, the tested form may be a part): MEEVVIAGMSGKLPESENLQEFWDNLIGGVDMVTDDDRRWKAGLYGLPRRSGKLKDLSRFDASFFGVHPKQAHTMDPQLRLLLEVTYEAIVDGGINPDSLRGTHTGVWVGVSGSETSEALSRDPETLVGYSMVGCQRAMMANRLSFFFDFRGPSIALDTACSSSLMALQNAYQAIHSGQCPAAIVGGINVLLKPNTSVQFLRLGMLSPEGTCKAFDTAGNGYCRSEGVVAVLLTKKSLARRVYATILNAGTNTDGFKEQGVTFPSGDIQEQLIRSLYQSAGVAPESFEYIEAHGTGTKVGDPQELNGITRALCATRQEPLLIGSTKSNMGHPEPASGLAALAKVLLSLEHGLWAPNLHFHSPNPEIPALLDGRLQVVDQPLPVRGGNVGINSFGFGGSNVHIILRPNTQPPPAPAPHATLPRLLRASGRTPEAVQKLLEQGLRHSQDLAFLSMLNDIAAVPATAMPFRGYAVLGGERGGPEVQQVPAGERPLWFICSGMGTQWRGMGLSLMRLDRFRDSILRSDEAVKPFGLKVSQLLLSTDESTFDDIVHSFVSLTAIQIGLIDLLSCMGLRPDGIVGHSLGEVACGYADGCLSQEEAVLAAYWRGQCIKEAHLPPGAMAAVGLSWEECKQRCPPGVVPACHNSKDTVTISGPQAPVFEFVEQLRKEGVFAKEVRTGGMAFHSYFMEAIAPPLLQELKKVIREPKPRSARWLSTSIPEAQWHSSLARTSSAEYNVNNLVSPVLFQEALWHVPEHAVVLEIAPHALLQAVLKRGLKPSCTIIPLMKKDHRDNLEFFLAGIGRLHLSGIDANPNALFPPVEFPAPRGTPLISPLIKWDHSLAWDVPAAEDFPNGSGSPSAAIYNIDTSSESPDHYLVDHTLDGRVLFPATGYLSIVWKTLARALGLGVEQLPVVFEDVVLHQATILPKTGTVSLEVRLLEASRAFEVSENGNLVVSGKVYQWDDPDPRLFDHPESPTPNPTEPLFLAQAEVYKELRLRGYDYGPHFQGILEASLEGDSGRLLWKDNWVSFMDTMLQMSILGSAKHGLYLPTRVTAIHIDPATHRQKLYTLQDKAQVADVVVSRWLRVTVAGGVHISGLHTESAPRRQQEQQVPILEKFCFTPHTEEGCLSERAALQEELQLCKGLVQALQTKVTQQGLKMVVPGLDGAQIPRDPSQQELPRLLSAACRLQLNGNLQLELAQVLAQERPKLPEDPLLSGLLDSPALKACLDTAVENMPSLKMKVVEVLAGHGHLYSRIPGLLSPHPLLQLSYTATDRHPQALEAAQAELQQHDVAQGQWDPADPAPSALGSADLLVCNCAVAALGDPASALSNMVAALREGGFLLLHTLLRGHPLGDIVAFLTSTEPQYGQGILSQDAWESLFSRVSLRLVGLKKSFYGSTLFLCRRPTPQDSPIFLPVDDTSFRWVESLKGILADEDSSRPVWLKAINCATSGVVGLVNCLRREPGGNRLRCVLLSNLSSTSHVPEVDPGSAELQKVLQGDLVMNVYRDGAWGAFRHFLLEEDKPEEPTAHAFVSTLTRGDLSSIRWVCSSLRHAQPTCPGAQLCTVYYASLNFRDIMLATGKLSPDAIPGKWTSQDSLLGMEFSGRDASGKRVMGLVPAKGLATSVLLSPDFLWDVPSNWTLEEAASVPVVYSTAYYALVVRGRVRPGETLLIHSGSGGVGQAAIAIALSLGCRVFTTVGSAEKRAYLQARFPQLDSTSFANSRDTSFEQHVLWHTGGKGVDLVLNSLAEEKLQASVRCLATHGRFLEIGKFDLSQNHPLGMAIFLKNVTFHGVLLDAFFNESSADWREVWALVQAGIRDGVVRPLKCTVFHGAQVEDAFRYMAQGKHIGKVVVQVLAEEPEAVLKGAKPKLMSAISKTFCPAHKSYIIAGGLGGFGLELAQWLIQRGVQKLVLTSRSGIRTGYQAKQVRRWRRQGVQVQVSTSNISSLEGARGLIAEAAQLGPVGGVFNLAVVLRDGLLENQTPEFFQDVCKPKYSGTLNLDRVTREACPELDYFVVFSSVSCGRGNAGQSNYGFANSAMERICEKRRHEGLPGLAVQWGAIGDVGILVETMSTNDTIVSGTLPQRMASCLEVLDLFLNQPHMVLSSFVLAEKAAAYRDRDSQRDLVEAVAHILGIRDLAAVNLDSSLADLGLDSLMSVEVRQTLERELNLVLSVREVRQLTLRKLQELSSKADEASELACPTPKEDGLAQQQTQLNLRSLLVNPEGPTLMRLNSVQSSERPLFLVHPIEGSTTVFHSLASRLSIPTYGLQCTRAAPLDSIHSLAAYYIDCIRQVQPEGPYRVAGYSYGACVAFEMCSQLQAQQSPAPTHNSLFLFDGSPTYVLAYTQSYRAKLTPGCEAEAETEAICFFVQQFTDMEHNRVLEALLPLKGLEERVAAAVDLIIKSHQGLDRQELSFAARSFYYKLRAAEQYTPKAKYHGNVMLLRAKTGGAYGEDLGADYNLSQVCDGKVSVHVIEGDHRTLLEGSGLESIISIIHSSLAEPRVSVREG
NPR2 activator: GC-B (human) receptor activation; P20594; HEK293-GC-B cells, CNP EC30, cGMP TR-FRET; 0% at EC30 CNP, 100% saturating CNP; activation, % at 10 µM; 370,000 tested, 0.11% active; AID 1920062;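 active = activation at 10 µM reaching about 35% in either raw or pattern-adjusted values, limit read from the data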
GC-A act: GC-A (human) enzyme activation | P16066 | HEK293 GC-A cells, cGMP TR-FRET, EC30 ANP; 0% at EC30 ANP, 100% saturating ANP | 370,000 tested, 0.14% active | AID 1671463 | activation, % at 10 µM; in the data active = activation above about 40%
APOBEC3G inh: APOBEC3G (human) deaminase inhibition. Q9HC16. recombinant A3G, ssDNA deamination FAM/TAMRA fluorescence. inhibition, % at 20 µM. 330,000 tested, 0.28% active. AID 493012;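 active = inhibition of at least 40% at 20 µM, with no more than 30% in the related APOBEC3A deaminase screen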
A3A deaminase: inhibitors of human APOBEC3A DNA deaminase | P31941 | recombinant A3A, FAM/TAMRA ssDNA deamination fluorescence | inhibition, % at 20 µM | 330,000 tested, 0.41% active | AID 493011;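 active = at least 40% inhibition at 20 µM here, with at most 30% in a related deaminase screen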
APOBEC3A confirm: confirmation of human APOBEC3A DNA deaminase inhibitors; shares compounds with A3A deaminase; recombinant A3A, ssDNA deaminase UDG fluorescence assay; inhibition, % at 20 µM; 1,400 tested, 63% active; AID 493151;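 active = inhibition reaching a set limit, 80% of the first screen's cutoff, at 20 µM in any replicate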
UDG A3A counter: inhibits UDG, flagging false APOBEC3A inhibitors | shares compounds with A3A deaminase | UDG counterscreen, FAM/TAMRA uracil oligo fluorescence | inhibition, % at 20 µM | 1,000 tested, under 10 active; call rule not given here
Of the large screens only hits and unclear results are named; the others gave an inactive call (follow-up assays come after a bar, where shown). Compounds with a hit are over-represented: about 1.4% of the library has one in this group of screens.

CCc1n(CC(O)COCC2CC=CCC2)c2ccccc2[n+]1C (stereo not drawn)	A3A deaminase 62 | APOBEC3A confirm 70 | UDG A3A counter inactive
C[N+]1=C2CCCCCN2C(O)(c2ccccc2)C1 (stereo not drawn)	A3A deaminase 69 | APOBEC3A confirm 72 | UDG A3A counter inactive
COc1cc(-c2nnc(-c3cc(OC)c(OC)c(OC)c3)o2)cc(OC)c1OC	none
COC(=O)c1cc2c(c3c4cc(OC)ccc4n(S(C)(=O)=O)c13)C(=O)N(C)C2	none (no result: FAS TE block, APOBEC3G inh, A3A deaminase)
CCC[C@H]1[C@@H](NC(=O)C#Cc2ccccc2)CC[C@@]23CCCN2C(=O)CCC[C@@H]13	none (no result: FAS TE block, APOBEC3G inh, A3A deaminase)
O=C(Nc1ccc2c(c1)OCO2)O[C@@H]1CC[C@@]23CCCN2C(=O)CCC[C@H]3C1	none (no result: FAS TE block, APOBEC3G inh, A3A deaminase)
O=C(C(=O)N1CCC(CNS(=O)(=O)c2ccccc2OC(F)(F)F)CC1)c1cccs1	none (no result: FAS TE block, APOBEC3G inh, A3A deaminase)
CC(=O)c1cccc(OC(=O)c2ccc3c(=O)n4c(nc3c2)CCC4)c1	A3A deaminase 65 (no result: NPR2 activator, GC-A act) | APOBEC3A confirm 47 | UDG A3A counter inactive
CCN(CC)C(=O)CC[C@H]1CC[C@]2(CCCN(C(=O)C(C)(C)C)C2)O1	none (no result: FAS TE block, APOBEC3G inh, A3A deaminase)
COC(=O)[C@H](CC(C)C)N(CCCc1cn(CC2CCCCC2)nn1)S(=O)(=O)c1ccc(F)cc1Br	none (no result: FAS TE block, APOBEC3G inh, A3A deaminase)
COc1ccccc1-c1noc(CCC(=O)NC2CCCC2)n1	A3A deaminase 44.7 | APOBEC3A confirm inactive | UDG A3A counter inactive
CCC(C)(C)C(=O)N1CCC(C(=O)NC2CCCc3ccccc32)CC1 (stereo not drawn)	none (no result: FAS TE block, APOBEC3G inh, A3A deaminase)
O=C(Cn1c(=O)n(Cc2ccco2)c(=O)c2c3c(sc21)CCCCC3)Nc1ccccc1	A3A deaminase 49.3 | APOBEC3A confirm 54.6
O=C(Nc1ccc(Cl)cc1Cl)C1CCCO1 (stereo not drawn)	none
COc1ccc(-c2noc(C3CCCN(C(=O)N[C@@H]4C[C@H]4c4ccccc4)C3)n2)cc1 (stereo partly drawn)	none (no result: FAS TE block, APOBEC3G inh, A3A deaminase)
COC(=O)C1=C(C)N(Cc2ccccc2)C(=NCC(C)C)N[C@H]1c1ccccc1	A3A deaminase 64 (no result: FAS TE block, NPR2 activator, GC-A act) | APOBEC3A confirm 58 | UDG A3A counter inactive
Cc1[nH]c(=O)c(C#N)c(C)c1CCC(=O)NCc1ccc(Cl)cc1	A3A deaminase 71 | APOBEC3A confirm inactive | UDG A3A counter inactive
COc1ccc2c(c1)[C@H]1[C@H](CO2)[C@H](c2ccccc2)[C@]2(C)C(=O)Nc3ccc(C)cc3C(=O)N12	none
O=C(c1cnn2c(C(F)F)cc(-c3ccccc3)nc12)N1CCOCC1	none
CCOC(=O)CC[C@H]1CC[C@]2(CCCN(C(=O)c3cccnc3)C2)O1	none (no result: FAS TE block, APOBEC3G inh, A3A deaminase)
COc1ccc(N2CSC3=C(C#N)C(c4cccc(OC)c4OC)CC(=O)N3C2)cc1 (stereo not drawn)	none
c1ccc(Cc2nn3c(C4COc5ccccc5O4)nnc3s2)cc1 (stereo not drawn)	none
COc1cc(OC)c2ccc(=O)oc2c1C(CC(=O)N1CCCC1)c1ccc2c(c1)OCO2 (stereo not drawn)	A3A deaminase 47 | APOBEC3A confirm inactive
C=CC1=C(C(=O)O)N2C(=O)[C@@H](NC(=O)/C(=N\O)c3csc(N)n3)[C@H]2SC1 (stereo in doubt)	A3A deaminase 89 | APOBEC3A confirm 88
CCCCCCCn1c2c(c(=N)c3ccccc31)CCC2	A3A deaminase 73.9 | APOBEC3A confirm 77.8 | UDG A3A counter inactive
c1ccc(Cc2nnc3sc(-c4cccs4)nn23)cc1	none
CC(=O)Nc1nc(CC(C)C)cc(-c2ccco2)c1C#N	A3A deaminase 40 | APOBEC3A confirm 51 | UDG A3A counter inactive
O=C(NCC1CCCO1)C1CCN(S(=O)(=O)c2ccc(Br)cc2)CC1 (stereo not drawn)	none
COC(=O)C1=C(C)N(Cc2ccccc2)C(=NCc2ccc(OC)cc2)N[C@H]1c1ccccc1	A3A deaminase 45 | APOBEC3A confirm 59 | UDG A3A counter inactive
Cc1ccc(-c2cc(C(=O)N=Nc3c(O)[nH]c4ccccc34)[nH]n2)cc1C	none (no result: FAS TE block, APOBEC3G inh, A3A deaminase)
S=C(c1ccc(-c2cccc(Cl)c2)o1)N1CCCCC1	none
Cc1cccc(-c2cccc3c4c([nH]c23)[C@@H]2C[C@H]3[C@@H](CN2CC4)[C@H](C)ON3C)c1	none (no result: FAS TE block, APOBEC3G inh, A3A deaminase)
CS(=O)(=O)N1CCC[C@]2(CC[C@H](CCC#N)O2)C1	none (no result: FAS TE block, APOBEC3G inh, A3A deaminase)
CCCc1n(CC)c2ccccc2[n+]1CC(O)COC1CCCCC1 (stereo not drawn)	A3A deaminase 89 | APOBEC3A confirm 75 | UDG A3A counter inactive
CCn1c(SCC(=O)NC2CCCCC2)nc2ccccc2c1=O	A3A deaminase 63 | APOBEC3A confirm 51 | UDG A3A counter inactive
COc1ccccc1N=Nc1[nH]c2ccc(C)cc2c1O	A3A deaminase 66 | APOBEC3A confirm 53 | UDG A3A counter inactive
CC(=O)N1CCN(c2ccc(N3CCN(Cc4ccccc4)[C@H](C)C3)c(C)c2)[C@H](C)C1	none (no result: FAS TE block, APOBEC3G inh, A3A deaminase)
CC(=O)[C@]1(O)Cc2c(O)c3c(c(O)c2[C@@H](O[C@H]2C[C@H](N)[C@H](O)[C@H](C)O2)C1)C(=O)c1ccccc1C3=O	A3A deaminase 40.7 (no result: FAS TE block, NPR2 activator, GC-A act) | APOBEC3A confirm 46.4 | UDG A3A counter inactive
Cc1n(CC(O)COCc2ccccc2)c2ccccc2[n+]1C (stereo not drawn)	A3A deaminase 59 | APOBEC3A confirm 71 | UDG A3A counter inactive
CC1(C)CC(N2CCCC2)=CC(=[N+]2CCCC2)C1	A3A deaminase 65.9 | APOBEC3A confirm 71.8 | UDG A3A counter inactive
Cc1ccc(Cn2cc(CN(C(C)(C)C)S(=O)(=O)c3ccc(F)cc3Br)nn2)cc1	none (no result: FAS TE block, APOBEC3G inh, A3A deaminase)
CC1(C)Oc2ccc3ccc(=O)oc3c2-c2cnoc21	A3A deaminase 51 | APOBEC3A confirm 72 | UDG A3A counter inactive
C=CCNC(=O)CN(C(=O)Cc1cccc(OC(F)(F)F)c1)c1cccc(Br)c1	none (no result: FAS TE block, APOBEC3G inh, A3A deaminase)
CCn1c(/C=C/Nc2ccccc2)[n+](CC)c2cc(Cl)c(Cl)cc21	none
NC(=O)c1c(NC(=O)CSc2nnc(-c3ccco3)n2-c2ccccc2)sc2c1CCC2	A3A deaminase 41.4 | APOBEC3A confirm 45.7 | UDG A3A counter inactive
O=c1cc(CCl)nc2sc3ccccc3n12	A3A deaminase 63 | APOBEC3A confirm 34 | UDG A3A counter inactive
COc1ccc(CC(=O)NNC(=O)c2ccccn2)cc1	A3A deaminase 46 | APOBEC3A confirm inactive
O=S(=O)(c1ccc(C(F)(F)F)cc1)N1CCCc2nc(-c3ccc(Br)cc3)ccc21	none (no result: FAS TE block, APOBEC3G inh, A3A deaminase)
